Shown are actives, neighbours in structure and some others; about 4.7% of the full set was active somewhere.
D1 agonist – human D1 receptor agonism. P21728. HEK293 T-REx D1 cells, calcium flux, agonist mode. activation, % at 2 µM. 1% of 360,000 active; note: 0% is about no effect
Target sequence (P21728 whole entry, looked up): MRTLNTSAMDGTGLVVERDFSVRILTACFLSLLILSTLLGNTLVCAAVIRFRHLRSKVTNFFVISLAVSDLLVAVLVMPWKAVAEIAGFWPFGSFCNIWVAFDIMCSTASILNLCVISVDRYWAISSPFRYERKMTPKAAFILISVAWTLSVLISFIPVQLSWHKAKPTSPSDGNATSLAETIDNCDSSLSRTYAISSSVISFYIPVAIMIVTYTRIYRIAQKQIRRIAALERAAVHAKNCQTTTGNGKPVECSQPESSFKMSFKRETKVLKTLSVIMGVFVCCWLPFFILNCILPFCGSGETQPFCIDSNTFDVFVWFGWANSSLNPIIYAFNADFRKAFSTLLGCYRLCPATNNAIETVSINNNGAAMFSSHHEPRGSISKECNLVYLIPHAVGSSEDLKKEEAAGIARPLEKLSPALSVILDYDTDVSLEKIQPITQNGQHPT
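Agonism was scored from calcium flux recorded over 180 s (1 read/s) after pintool compound addition, following a 10-cycle baseline. Cells were inducible force-coupled HEK293 TREx D1, plated overnight at 30 C and loaded with no-wash calcium dye.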
D1 antagonist – human D1 dopamine receptor antagonism. P21728. HEK293 TREx D1 cells, calcium flux, dopamine EC80; hits give low values. activity change, negative = inhibition, % at 10 µM. 3.2% of 360,000 active. AID 504652; in the data active = activity change below about -30%; note: % is set by controls: 0 for no effect and ±100 for the full control effect
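Tetracycline-induced HEK293 Trex D1 cells, force-coupled to calcium, dye-loaded; compounds added and read 180 s, then EC80 dopamine added and calcium flux tracked kinetically another 180 s.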
TRHR enhancer – allosteric enhancers of human TRH receptor | TRHR cells, fluo-8 calcium fluorescence, EC20 TRH enhancement | enhancement, % at 2 µM | 0.66% of 360,000 active | AID 493056; in the data active = enhancement above about 30%; note: 0% is about no effect
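Enhancer read-out: after compound pinning and an initial kinetic agonist-mode read, an EC20 of TRH (10 nM final) was injected and fluo-8 calcium signal (Ex 480/Em 530) followed at 1 s/cycle for 100 cycles in TRHR-expressing cells.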
D1 PAM – human D1 dopamine receptor positive modulation; P21728; 0.036% of 360,000 active; potentiation, % at 10 µM; HEK293 TREx D1 cells, calcium flux, dopamine EC20 potentiation; AID 504651; in the data active = potentiation above about 30%; note: 0% is about no effect
TRHR agonist – agonists of human TRH receptor. TRHR cells, calcium flux fluo-8, FDSS agonist mode. activation, % at 2 µM. 0.18% of 360,000 active. AID 493084; note: 0% is about no effect
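Read-out: compound-evoked intracellular calcium rise in TRHR cells, fluo-8 dye, kinetic FDSS fluorescence at 1 s/cycle following a 10-cycle baseline. Cells cultured overnight before dye loading (30 min–1.5 h, RT).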
* = called active by the depositor; . = no result shown. Cut-off read from the data, not from the text of the source, unless noted: active = activation above about 30%; inactive = the rest.

SMILES | D1 agonist | D1 antagonist | TRHR enhancer | D1 PAM | TRHR agonist
CC(C)CN(C(=O)COC(=O)c1ccccc1SCC(=O)NC1CCCCCC1)C1CCS(=O)(=O)C1 (stereo not given) | 1 | -42* | 2 | 2 | 0
COC(=O)[C@@H]1C[C@@]2(O)[C@@H](O)[C@@H](O)[C@@H](O)C[C@H]2N1CC1CCCCC1 | 13 | -56* | 7 | 0 | 0
CCCNC(=O)C/C(C)=N/NC(=O)COc1ccc(C)cc1Br | 20 | -7 | 20 | 3 | 0
Cc1cc(OCC(=O)Nc2cccc(S(=O)(=O)N3CCCCC3)c2)ccc1Cl | 11 | -22 | -1 | -5 | 1
Cc1cnc2c3c(cc(Cl)c2c1)-c1ccccc1S(=O)(=O)N3 | 1 | -29 | 0 | -5 | 1
CCOC(=O)c1c(C)[nH]c(C)c1S(=O)(=O)N1CCCC(C(=O)NCc2ccc(Cl)cc2)C1 (stereo not given) | 4 | -31* | 16 | 2 | 0
Cc1ccc(C)c(N2CCN(C(=O)c3cc(S(=O)(=O)N4CCCC4)c[nH]3)CC2)c1 | 2 | -12 | 8 | -6 | 0
CCc1ccc(C2CC(=O)c3c([nH]c(C(=O)OCC4CCCCC4)c3C)C2)cc1 (stereo not given) | 1 | 8 | 19 | -3 | 1
Cc1ccc(C(C)C)c(OCCCNCc2cccnc2)c1 | 10 | -21 | 4 | -4 | 0
N=c1c2c(n(Cc3ccc(Cl)cc3)c3c1CCC3)CCC2 | 1 | 0 | 12 | -6 | 1
CCCCOc1cccc(C2c3c(oc4ccccc4c3=O)C(=O)N2c2ccccn2)c1 (stereo not given) | 1 | 0 | 3 | -3 | 0
Cc1ccc(C)c(N2CCN(CCCNC(=O)Cn3cc4c(n3)CCCCC4)CC2)c1 | 33* | -12 | -11 | -5 | 3
Cc1ccc(-c2nnc(Nc3ccc(O)cc3)c3ccccc23)cc1S(=O)(=O)N1CCCCC1 | -2 | -17 | 30* | 0 | 0
Cc1ccc(NC(=O)Cn2nc(C)c3nn(-c4ccc(Cl)cc4)c(C)c3c2=O)cc1C | -1 | 15 | -3 | -2 | 0
CCOC(=O)/C=C/c1cc(F)c(S(=O)(=O)N2CCN(S(=O)(=O)c3ccc4c(c3)OCCO4)CC2)cc1F | 0 | -1 | -3 | -6 | 0
Cc1ccc(NC(=O)CSc2cn(CC(=O)N3CCOCC3)c3ccccc23)cc1Cl | 7 | -8 | 9 | -1 | 0
COc1ccc(C(=O)N(Cc2ccc(C(C)C)cc2)C2CCS(=O)(=O)C2)cc1 (stereo not given) | 2 | -4 | 5 | -7 | -1
CCc1ccc(CN2C(=O)c3ccccc3C2C(=O)NCCc2ccc(OC)c(OC)c2)cc1 (stereo not given) | -2 | 4 | -4 | 1 | -1
O=C(CCCSc1ccc(Cl)cc1)Nc1ccccc1O | 33* | 3 | -3 | -9 | -1
O=C(NCc1ccon1)C1CCC(=O)N(Cc2cccc(C(F)(F)F)c2)C1 (stereo not given) | 0 | 7 | 2 | -7 | 2
COc1ccc(C(=O)c2ccc(OC)cc2OC)cc1 | 0 | -49* | -3 | -1 | 0
CCCCCn1c(=O)[nH]c2cc(C(=O)Nc3cc(OC)cc(OC)c3)ccc2c1=O | 2 | 3 | 4 | 1 | 0
Cc1ccc(S(=O)(=O)c2nnn3c2nc(NC(C)C)c2sccc23)cc1 | 5 | -30* | -7 | -7 | 0
CC(=O)c1ccc(N2C(=O)Nc3ccccc3S2(=O)=O)cc1 | 6 | 16 | 2 | -1 | 0
COc1ccc(OCC(=O)Nc2c(C(=O)N3CCN(C)CC3)oc3ccccc23)cc1 | 4 | -33* | 2 | -18 | 0
SMILES | D1 agonist | D1 antagonist | TRHR enhancer | D1 PAM | TRHR agonist
Cc1ccc(S(=O)(=O)NCCC(=O)O)cc1 | 2 | 0 | 0 | -2 | 0
C/C(=N\Nc1ccc(C(=O)O)cc1)c1ccc(Br)cc1 | 1 | -9 | 0 | -6 | 0
O=C(NC1CCN(Cc2ccccc2)CC1)c1cccc(OC(F)F)c1 | 8 | -33* | 27 | -11 | 0
COc1ccc(CCC(C)NC2C3CC4CC(C3)CC2C4)cc1 (stereo not given) | 10 | -71* | 6 | 0 | 1
Cc1cccc(CNC(=O)c2ccc(NC(=O)N3CC(C)Sc4ccccc43)cc2)c1 (stereo not given) | -1 | 0 | 0 | 11 | 0
CN(C)c1ccc(/C=C(\C#N)c2nc3ccccc3c(=O)[nH]2)cc1 | 97* | -27 | -1 | 6 | 38*
COc1ccccc1N(CC(=O)NCc1ccco1)S(=O)(=O)c1ccc(C)cc1 | 1 | 4 | 0 | 0 | 0
CCc1ccc(S(=O)(=O)Nc2ccc(Cl)cn2)cc1 | 1 | -92* | 0 | -5 | -1
Cc1ccc(OCC(=O)NCC(c2ccc(Cl)cc2)N2CCCCC2)cc1 (stereo not given) | 0 | 6 | -2 | 1 | 0
Cc1c(Cl)c([N+](=O)[O-])nn1CCCC(=O)Nc1cccc(Cl)c1 | 4 | -32* | -3 | 8 | 0
CCN(CCO)Cc1csc2ccc(C(C)(C)C)cc12 | 19 | -82* | 0 | -12 | -1
COc1ccc(OC)c(S(=O)(=O)N2CCC(C(=O)N3CCN(Cc4ccccc4)CC3)CC2)c1 | 5 | -3 | 3 | -4 | 0
CC(C)NC(=O)c1ccccc1NS(=O)(=O)c1ccc(Br)s1 | 5 | -16 | -4 | -5 | 0
O=C(NNC(=S)NC(=O)c1cccc([N+](=O)[O-])c1)c1ccc(Br)cc1 | 32* | 4 | -7 | -3 | 6
Cc1c(NC(=O)Nc2ccc3c(c2)OCO3)cccc1[N+](=O)[O-] | 14 | -44* | -1 | -10 | 1
CCOCCCN1C(=O)CN(C2CCCCCC2)C(=O)C1c1ccc(OC(C)C)c(OC)c1 (stereo not given) | -4 | -38* | -1 | -2 | -1
O=C(Nc1ccc(S(=O)(=O)N2CCCC2)cc1)C1CCCCC1 | -2 | 15 | -6 | -2 | 0
COc1cc(CCCN2C(=O)C(=O)NC[C@@H]2C(C)O)cc(OC)c1OC (stereo not given in full) | 6 | -37* | 0 | -3 | 0
O=C(N/N=C/c1cccc(F)c1)c1c(O)c2c([nH]c1=O)CCCC2 | 1 | -50* | 2 | -5 | 1
O=C(c1cc(Cl)nc2ccccc12)N1CCN(S(=O)(=O)c2cccc(C(F)(F)F)c2)CC1 | -1 | -33* | -13 | -6 | 0
CC(NCC(O)COc1ccc2ccccc2c1)c1ccccc1 (stereo not given) | 42* | 2 | 15 | 1 | 2
Cc1cc(OCc2cc(C(=O)N(C)C3CCOCC3)no2)cc(C)c1Cl | 15 | -6 | 0 | -5 | 0
Cc1ccccc1CNC(=O)CCCn1c(=O)c2cccn2c2ccccc21 | 4 | 2 | 17 | -4 | 0
O=C(COC(=O)CNC(=O)c1cccc(F)c1)NCCC1=CCCCC1 | 0 | 3 | 3 | -7 | 0
CCOC(=O)c1cc(-c2ccccc2)n(CC(=O)NCc2ccccc2OC)c1C | 1 | -5 | -2 | -3 | 0
O=c1c2sccc2n(Cc2cc(=O)n3ccccc3n2)c(=O)n1-c1cccc(C(F)(F)F)c1 | -3 | -15 | 2 | 0 | -2
